System: GSK3B
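Also: kd values determined as follow-up on hits from a single-replicate KINOMEscan panel screen.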

SMILES	Kd [nM]
COc1ccc(CSc2nnc(-c3ccc4ncsc4c3)o2)cc1C(F)(F)F	39
COc1ccc(CSc2nnc(-c3ccc4nccn4c3)o2)cc1C(F)(F)F	22
O=C(Nc1n[nH]c2nc(-c3cccs3)c(Br)cc12)C1CCCC1 [SB-743341]	120

System: JAK2(JH1domain-catalytic)

SMILES	Kd [nM]
Cn1cncc1C(=O)NC1CCN(c2ccnc(Nc3ccc(F)cc3)n2)C1 (stereo not drawn) [GSK1379717]	1500
Nc1cccc(-c2ccc3c(N)n[nH]c3c2)n1 [GSK2192730]	> 10000
COc1ccc(Nc2nccc(N3CCC(NC(=O)c4cc5ccccc5s4)C3)n2)cc1 (stereo not drawn) [GSK1379738]	1800
COc1ccc2cc(-c3nc(-c4ccccc4C(C)C)[nH]c3-c3ccncc3)ccc2c1 [SB-660566]	> 10000

System: T1, JNK2
T1 construct: gene MAPK9

SMILES	Kd [nM]
CNC(=O)c1ccc(C)c(-n2c(C)cc(OCc3ccc(F)cc3F)c(Br)c2=O)c1	> 10000
Fc1ccc(-c2nc[nH]c2-c2ccncc2)cc1 [SB-217360]	85
Fc1ccc(-c2nc3n(c2-c2ccncc2)CCS3)cc1 [GI98581]	270
Nc1nccc(-c2c(-c3ccc(F)cc3)ncn2C2CCN(Cc3ccccc3)CC2)n1 [SB-219980]	43
Fc1ccc(-c2nn3cccc(F)c3c2-c2ccncc2)cc1 [GW475620]	230
CCCCc1nn2ncccc2c1-c1ccnc(NC2CC2)n1 [GW684374]	1300

System: T2, JNK3
T2 construct: gene MAPK10

SMILES	Kd [nM]
CNC(=O)c1ccc(C)c(-n2c(C)cc(OCc3ccc(F)cc3F)c(Br)c2=O)c1	> 10000
Fc1ccc(-c2nc[nH]c2-c2ccncc2)cc1 [SB-217360]	11
Fc1ccc(-c2nc3n(c2-c2ccncc2)CCS3)cc1 [GI98581]	57
Nc1nccc(-c2c(-c3ccc(F)cc3)ncn2C2CCN(Cc3ccccc3)CC2)n1 [SB-219980]	31
Fc1ccc(-c2nn3cccc(F)c3c2-c2ccncc2)cc1 [GW475620]	58
CCCCc1nn2ncccc2c1-c1ccnc(NC2CC2)n1 [GW684374]	740

System: KIT

SMILES	Kd [nM]
Cc1ccc(NC(=O)c2ccc(Cl)cc2)cc1-c1ccc(C(=O)Nc2ccncc2)cc1 [GSK1398467]	170
CS(=O)(=O)Cc1ccc(Nc2nccc(-c3c(-c4cccc(NC(=O)C5CCCCC5)c4)nn4ncccc34)n2)cc1 [GSK350559]	110
COc1cccc(NC(=O)Nc2ccc(C)c(-c3ccc(C(=O)Nc4ccncc4)cc3)c2)c1 [GSK1398474]	73
Cc1ccc(NC(=O)Nc2ccccc2)cc1-c1ccc(C(=O)Nc2ccncc2)cc1 [GSK1398471]	140
Cc1ccc(NC(=O)Nc2ccccc2F)cc1-c1ccc(C(=O)Nc2ccncc2)cc1 [GSK1398477]	450
Cc1ccc(NC(=O)Nc2ccc(Cl)cc2)cc1-c1ccc(C(=O)Nc2ccncc2)cc1 [GSK1398472]	140
Cc1ccc(NC(=O)Nc2ccc(Cl)c(C(F)(F)F)c2)cc1-c1ccc(C(=O)Nc2ccncc2)cc1 [GSK1398470]	560
Cc1cnc(N)c(/C=C/c2cncc(C(=O)NCCc3ccc(Cl)cc3Cl)c2)c1.Cl [GSK190937]	150
